Screening results from PubChem BioAssay.
Shiga toxin inh: inhibitors of Shiga toxin in Vero cells. Vero cells, Shiga toxin protein synthesis inhibition reporter. inhibition, % at 38.7 µM. 290,000 compounds, 9.2% hits; in the data active = inhibition mostly above about 28%, no sharp cut-off; inactive = mostly below about 43%; also: 0% is about no effect
Pf growth 96h: P. falciparum growth inhibition at 96 hours; P. falciparum luciferase reporter growth, 96 h; Potency, µM (doses to about 28.7 µM), inactives show at the highest dose activity change, negative = inhibition, most hits filed as inhibitors; 320,000 compounds, 6.9% hits; AID 504834; also: potency is read from the fitted curve at half-maximal effect; % is scaled to controls: 0 for no effect and ±100 for the full control effect
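Infected RBCs, 2% Hct / 0.05% parasitemia final; luciferase-reporter P. falciparum; cpd 96 h, 37 C, 5% CO2; luciferase detection reagent; luminescence.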
Pf growth 48h: inhibits P. falciparum growth in the first generation, 48 h | 310,000 compounds, 5.9% hits | AID 504832 | Potency, µM (highest dose often 28.7 µM), for inactives: top-dose activity change, negative = inhibition, usual class: inhibitors | P. falciparum luciferase growth in erythrocytes, 48 h; also: potency is read from the fitted curve at half-maximal effect; % is scaled to controls: 0 for no effect and ±100 for the full control effect
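In quantitative HTS format, infected erythrocytes bearing luciferase-reporter parasites were treated for a single generation at 37 C. Luminescence after adding detection reagent served as the growth measure.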
CHX counter: counter-screen for Shiga toxin inhibitors: cycloheximide protein synthesis inhibition; cell reporter, cycloheximide protein synthesis inhibition counterscreen; max response, %; 300,000 compounds, 12% hits; AID 2314; in the data active = max response mostly above about 13%, no sharp cut-off; inactive = mostly below about 14%; also: read at 38.3 µM for the half of the compounds with a filed dose; 0% is about no effect
NS1 inh: blocks influenza NS1 protein function; 270,000 compounds, 0.4% hits; Potency, µM (titrated, usually from 46.1 µM), without a hit: at the highest dose activity, positive = more growth; calls by dose curve; also: potency is read from the fitted curve at half-maximal effect; actives are rising curves; nearly all actives have a fitted effect of over 50% in size
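Read-out: OD600 growth recovery of NS1-expressing budding yeast. Cells grown overnight at 30C in -URA glucose medium, washed, resuspended and diluted 1:100 in 2% galactose assay medium, pH 6.0. Same strain lacking NS1 served as positive control.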
* marks the source's active call; other numbers are inactive results; ? = inconclusive; . = no result shown; [ ] = dose if it differs, or a comment. In the library only some 21% were active in any assay of this set; here they are far more common. Unless noted, calls follow the shape of the dose curve; as a rule, active = well fitted inhibition curve with a large enough effect; inconclusive = small, poorly fitted or top-dose-only effect, or another doubt; inactive = no such curve, though single readings can be large or run the other way.

SMILES | Shiga toxin inh | Pf growth 96h | Pf growth 48h | CHX counter | NS1 inh
O=C(O)C(c1ccccc1)N1CCCC1 (stereo unspecified) | -3.9 | . | -13.0% | 1.1 | 3.3%
Clc1ccc2c(c1)CCc1cccnc1C2=C1CCNCC1 | -10.6 | ? | 13.5µM* | -5.7 | 3.1%
CCOc1cc(CNc2ccc(S(N)(=O)=O)cc2)ccc1OCC(=O)NC(C)(C)C | -8.5 | ? | 21.0% | 6.5 | 1.6%
CCOC(=O)CSC1=NC(=O)/C(=C\c2ccc(Cl)cc2)S1 | 104.2* | -1.4% | 31.6% | 33.8* | -185.9%
Cc1nc(CC(=O)Nc2nc(-c3ccccc3)cs2)cs1 | 80.3* | ? | 44.7% | 28.8* | -53.8%
CC1(C)C2CCC1(C)C(OCC[N+](C)(C)CC(=O)OC1CCCCC1)C2 (stereo unspecified) | -14.4 | 0.522µM* | 1.47µM* | -1.8 | 8.3%
N/C(=N\OC(=O)CC1CCCCC1)c1ccccn1 | 38.6 | 106.6% | 102.2% | 14.2 | -4.7%
NC(=O)COc1ccc2cc(-c3ccc(F)cc3)c(=O)oc2c1 | 35.4* | 42.3% | 37.5% | 21.2* | 20.7%
Cc1ccc2c(c1)CCCN2C(=O)Nc1ccc2c(c1)OCO2 | 29.7* | ? | 3.0% | 46.1* | -53.8%
COc1cc(/C=N/NC(=O)Nc2ccccc2)ccc1OC(C)=O | 53.2* | 122.6% | 140.3% | 39.4* | 26.9%
O=C(c1ccc(Cl)cc1)c1oc2ccccc2c1CS(=O)c1ccccc1 (stereo unspecified) | -20.8 | ? | ? | -1.4 | -0.7%
C=CCOc1ccc(/C=C2\SC(=Nc3cccnc3)NC2=O)cc1 | 22.1 | 10.4µM* | ? | 10.3* | 4.3%
N#Cc1cccc(NC(=O)c2cncn2-c2ccccc2)c1 | -10.1 | 14.9% | 2.2% | -7.5 | 29.6%
CCc1cc(-c2[nH]ncc2-c2ccc(OC)cc2)c(O)cc1O | -19.3 | ? | ? | -5.4 | 1.7%
CCc1ccc(OCc2nnc(-c3ccccc3Br)o2)cc1 | . | -1.0% | 45.2% | . | .
Cc1cc(CNC(=O)Nc2ccc3c(c2)OCO3)nn1C | 60.7* | . | 117.2% | 26.9* | -3.1%
Cc1cccc(C(=O)NNc2ncnc3c2cnn3C)c1 | 35.6 | -71.8% | -2.8% | 30.0* | .
FC(F)(F)c1ccc2c(c1)n(Cc1ccccc1)c1[n+]2CCCCC1 | 3.7 | ? | 6.57µM* | 4.2 | .
COCCn1c(=O)[nH]c2cc(C(=O)Nc3cc(OC)c(OC)c(OC)c3)ccc2c1=O | 15.1 | 5.22µM* | ? | -10.9 | 0.2%
CCCCNC(=O)CN(Cc1ccco1)S(=O)(=O)c1ccc(C(C)=O)cc1 | . | 30.0% | -2.3% | . | .
COC(=O)CN1C(=O)COc2ccc(S(=O)(=O)N3CCCCCC3)cc21 | -5.1 | ? | -7.2% | -2.2 | 1.1%
CC(NS(=O)(=O)c1ccc(OCC(=O)Nc2cccc([N+](=O)[O-])c2)cc1)c1ccccc1 (stereo unspecified) | -6.9 | -33.9% | 10.4µM* | -4.7 | 18.0%
CC(=O)Nc1ccc(S(=O)(=O)Nc2cccc(-c3ccc4nncn4n3)c2)cc1 | -7.3 | 2.08µM* | -25.9% | -3.3 | .
COc1ccc(NC(=O)c2ccc(C)cc2)cc1 | . | ? | -20.7% | 37.7* | -30.3%
COc1ccc(CN(C(=S)Nc2ccccc2)C2CC(=O)N(c3ccc(F)cc3)C2=O)cc1 (stereo unspecified) | 35.1 | ? | ? | 31.1* | 16.4%
SMILES | Shiga toxin inh | Pf growth 96h | Pf growth 48h | CHX counter | NS1 inh
CN1CC(c2ccc(C#N)cc2)C2(COc3ccccc3C2=O)C12C(=O)Nc1ccccc12 (stereo unspecified) | -4.9 | ? | ? | -2.0 | 5.0%
O=C(NCCO)C(=O)Nc1cc2c3c(c1)CC(=O)N3CCC2 | 9.3 | 55.1% | 59.6% | 7.5 | -4.7%
O=C(O)c1ccc(NC(=O)c2ccccc2NC(=O)c2ccccc2Cl)cc1 | -3.2 | 100.5% | 2.7% | -2.9 | 1.8%
COC(=O)c1sc(-c2ccc(Cl)cc2)cc1NC(=O)CSCC(=O)O | 0.9 | 15.9% | -3.4% | -2.3 | 7.2%
CCSc1nc2c(c(=O)n1-c1ccc(F)cc1)SCC2 | 11.6 | 2.94µM* | ? | 0.6 | -4.0%
CCCCCCN(CCCCCC)C(=O)Cc1c(-c2ccc(F)cc2)[nH]c2ccccc12 | . | ? | 5.86µM* | . | -10.1%
CC(C(=O)NCC1CCCO1)c1ccc([N+](=O)[O-])cc1 (stereo unspecified) | -14.2 | 15.2% | 8.0% | -1.6 | 6.3%
